From ChEMBL document CHEMBL3988442, “University of Dundee, Small-Polar-MMV Screening Library” (2021) come the findings set out here.

Set-up in all cases: scale not given: direction of the effect not stated beside the values
Experiment [1] addresses Protein translocase subunit SecA (Escherichia coli (strain K12)) (UniProt P10408). Description: Assay to Identify E. coli SecA ATPase Inhibitors. In kind it is functional. To be noted: 30 µM.
Experiment [2] deals with T1, Ubiquitin-activating enzyme e1, putative (Leishmania donovani (strain BPK282A1)) (UniProt E9BSI1).
T1 sequence (whole entry): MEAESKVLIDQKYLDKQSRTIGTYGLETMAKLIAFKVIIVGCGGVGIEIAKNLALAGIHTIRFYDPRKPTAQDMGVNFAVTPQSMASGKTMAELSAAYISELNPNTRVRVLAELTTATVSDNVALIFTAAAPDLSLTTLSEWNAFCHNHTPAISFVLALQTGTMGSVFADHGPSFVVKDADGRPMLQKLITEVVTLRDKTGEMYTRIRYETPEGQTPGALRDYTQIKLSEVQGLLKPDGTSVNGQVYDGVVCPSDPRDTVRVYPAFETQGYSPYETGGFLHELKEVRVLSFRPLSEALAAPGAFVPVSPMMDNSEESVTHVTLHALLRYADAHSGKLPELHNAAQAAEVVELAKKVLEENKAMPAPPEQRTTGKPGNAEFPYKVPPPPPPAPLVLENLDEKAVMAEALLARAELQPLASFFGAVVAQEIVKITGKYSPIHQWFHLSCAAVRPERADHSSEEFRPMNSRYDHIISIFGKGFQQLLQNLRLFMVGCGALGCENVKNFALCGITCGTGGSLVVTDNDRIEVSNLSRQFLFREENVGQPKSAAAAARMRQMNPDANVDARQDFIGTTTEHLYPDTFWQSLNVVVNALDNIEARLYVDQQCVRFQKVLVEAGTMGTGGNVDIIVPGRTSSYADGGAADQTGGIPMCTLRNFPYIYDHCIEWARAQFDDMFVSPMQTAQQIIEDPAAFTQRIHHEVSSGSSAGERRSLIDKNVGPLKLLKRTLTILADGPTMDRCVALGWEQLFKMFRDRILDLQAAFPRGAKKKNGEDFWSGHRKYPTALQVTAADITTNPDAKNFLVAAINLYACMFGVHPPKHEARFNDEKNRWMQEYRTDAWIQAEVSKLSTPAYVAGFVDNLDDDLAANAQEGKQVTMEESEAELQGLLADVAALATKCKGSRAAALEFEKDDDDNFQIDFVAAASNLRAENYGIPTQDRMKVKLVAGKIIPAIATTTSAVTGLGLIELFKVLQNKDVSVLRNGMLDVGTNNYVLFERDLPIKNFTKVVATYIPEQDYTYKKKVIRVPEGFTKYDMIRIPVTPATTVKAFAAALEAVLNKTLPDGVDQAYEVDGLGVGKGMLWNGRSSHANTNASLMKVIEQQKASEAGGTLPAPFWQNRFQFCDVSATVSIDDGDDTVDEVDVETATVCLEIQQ
Description: Leishmania donovani Ubiquitin Activating Enzyme (LdE1). Type of experiment: functional. To be noted: 30 µM.

The target in experiment [3] is AMP-activated protein kinase, AMPK (Homo sapiens) (UniProt P54646+O43741+P54619+Q9UGJ0+Q9Y478+Q13131+Q9UGI9). Description: AMP-dependent Kinase enzyme assay. An in vitro enzyme assay that detects ADP turnover that is directly proportional to AMPK activity. This uses naive AMPK that is activated during the assay with MK-8722. Type of experiment: functional. Particulars: 30 µM.

Experiment [4] has as its target Sialic acid-binding Ig-like lectin 9 (Homo sapiens) (UniProt Q9Y336). Description: Hs-Siglec9 ALPHAscreen SOP 20170721. To be noted: 10 µM. For orientation: Alpha assays give light when donor and acceptor beads are brought close together.
Another experiment relates to Trypanosoma cruzi. Description: Trypanosoma cruzi phosphomannomutase and mannose-1-phosphate guanylyltransferase assay. In kind it is functional. Particulars: 10 µM.
The target in experiment [5] is T2, Arginase-2, mitochondrial (Homo sapiens) (UniProt P78540).
T2 sequence (whole entry): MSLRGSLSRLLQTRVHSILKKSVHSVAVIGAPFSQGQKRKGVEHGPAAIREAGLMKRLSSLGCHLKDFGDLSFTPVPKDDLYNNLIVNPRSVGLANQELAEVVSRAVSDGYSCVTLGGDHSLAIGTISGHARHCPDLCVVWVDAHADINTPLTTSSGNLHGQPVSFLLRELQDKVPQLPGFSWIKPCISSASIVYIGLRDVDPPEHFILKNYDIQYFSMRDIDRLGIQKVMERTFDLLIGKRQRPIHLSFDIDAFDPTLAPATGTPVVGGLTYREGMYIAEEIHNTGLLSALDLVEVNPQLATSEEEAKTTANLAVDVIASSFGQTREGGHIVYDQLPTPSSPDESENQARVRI
Description: in vitro enzyme assay to detect the production of urea directly proportional to the activity of Arginase II. Also: in the data most compounds retested in dose-response had high values. In kind it is functional. Particulars: 33.3 µM.

The target in experiment [6] is T3, Proteasome subunit beta (Trypanosoma cruzi) (UniProt O96673).
T3 sequence (whole entry): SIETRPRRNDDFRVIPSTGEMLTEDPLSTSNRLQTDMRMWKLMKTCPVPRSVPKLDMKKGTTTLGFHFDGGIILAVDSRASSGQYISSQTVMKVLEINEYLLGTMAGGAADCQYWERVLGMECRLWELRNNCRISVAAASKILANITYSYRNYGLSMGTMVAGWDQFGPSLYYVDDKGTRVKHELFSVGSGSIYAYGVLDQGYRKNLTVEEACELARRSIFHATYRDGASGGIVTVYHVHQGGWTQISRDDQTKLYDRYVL
Description: Trypanosoma cruzi proteasome chymotrypsin-like activity (TcProtChymo) assay. Also: in the data most compounds retested in dose-response had high values. Type of experiment: functional. Particulars: 9.37 µM.

For the next experiment, the species on record is Homo sapiens. Description: To identify inhibition of the IFN signalling (Jak-Stat) pathway via expression of an eGFP reporter gene under the control of an IFN-stimulated response element (ISRE) containing MxA promoter. In kind it is functional. To be noted: 30 µM. In general terms: A reporter such as luciferase makes a cellular process visible.
Experiment [7] has as its target T4, Tyrosyl-tRNA synthetase, putative (Trypanosoma cruzi (strain CL Brener)) (UniProt Q4DSP6).
T4 sequence (whole entry): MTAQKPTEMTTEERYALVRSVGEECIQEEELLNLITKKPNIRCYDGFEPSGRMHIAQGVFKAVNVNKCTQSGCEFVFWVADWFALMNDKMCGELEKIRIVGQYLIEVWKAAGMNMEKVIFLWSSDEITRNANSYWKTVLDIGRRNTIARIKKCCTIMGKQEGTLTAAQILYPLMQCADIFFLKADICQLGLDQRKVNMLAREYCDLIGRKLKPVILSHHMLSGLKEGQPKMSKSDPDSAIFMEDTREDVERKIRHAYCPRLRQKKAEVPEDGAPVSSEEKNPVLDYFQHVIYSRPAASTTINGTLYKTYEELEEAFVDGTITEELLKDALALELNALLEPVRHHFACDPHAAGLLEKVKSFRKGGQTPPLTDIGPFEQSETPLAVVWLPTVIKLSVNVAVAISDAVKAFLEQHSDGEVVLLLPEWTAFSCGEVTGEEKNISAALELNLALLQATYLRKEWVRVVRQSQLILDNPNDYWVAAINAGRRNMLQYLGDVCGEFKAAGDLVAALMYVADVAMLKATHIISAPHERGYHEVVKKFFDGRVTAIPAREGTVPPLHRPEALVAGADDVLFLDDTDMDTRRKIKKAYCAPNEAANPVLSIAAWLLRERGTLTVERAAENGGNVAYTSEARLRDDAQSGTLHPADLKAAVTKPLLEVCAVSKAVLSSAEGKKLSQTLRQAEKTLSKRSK
Description: Trypanosoma cruzi tyrosyl tRNA synthetase (TcYRS) _High Tyrosine SOP. Also: in the data most compounds retested in dose-response had high values. In kind it is functional. To be noted: 30 µM.

In experiment [8] the target is T4, Tyrosyl-tRNA synthetase, putative (Trypanosoma cruzi (strain CL Brener)). Description: Trypanosoma cruzi tyrosyl tRNA synthetase (TcYRS) SOP. Type of experiment: functional. Particulars: 30 µM.
The target of experiment [9] is Chromo domain-containing protein 1 (Saccharomyces cerevisiae (strain ATCC 204508 / S288c) (Baker's yeast)) (UniProt P32657). Description: ScCHD-1 Enzyme Inhibition Assay. Also: in the data most compounds retested in dose-response had high values. To be noted: 30 µM. Type of experiment: functional.
Sequence of Chromo domain-containing protein 1 (Saccharomyces cerevisiae (strain ATCC 204508 / S288c) (Baker's yeast)) (P32657 whole entry, the tested form may be a part): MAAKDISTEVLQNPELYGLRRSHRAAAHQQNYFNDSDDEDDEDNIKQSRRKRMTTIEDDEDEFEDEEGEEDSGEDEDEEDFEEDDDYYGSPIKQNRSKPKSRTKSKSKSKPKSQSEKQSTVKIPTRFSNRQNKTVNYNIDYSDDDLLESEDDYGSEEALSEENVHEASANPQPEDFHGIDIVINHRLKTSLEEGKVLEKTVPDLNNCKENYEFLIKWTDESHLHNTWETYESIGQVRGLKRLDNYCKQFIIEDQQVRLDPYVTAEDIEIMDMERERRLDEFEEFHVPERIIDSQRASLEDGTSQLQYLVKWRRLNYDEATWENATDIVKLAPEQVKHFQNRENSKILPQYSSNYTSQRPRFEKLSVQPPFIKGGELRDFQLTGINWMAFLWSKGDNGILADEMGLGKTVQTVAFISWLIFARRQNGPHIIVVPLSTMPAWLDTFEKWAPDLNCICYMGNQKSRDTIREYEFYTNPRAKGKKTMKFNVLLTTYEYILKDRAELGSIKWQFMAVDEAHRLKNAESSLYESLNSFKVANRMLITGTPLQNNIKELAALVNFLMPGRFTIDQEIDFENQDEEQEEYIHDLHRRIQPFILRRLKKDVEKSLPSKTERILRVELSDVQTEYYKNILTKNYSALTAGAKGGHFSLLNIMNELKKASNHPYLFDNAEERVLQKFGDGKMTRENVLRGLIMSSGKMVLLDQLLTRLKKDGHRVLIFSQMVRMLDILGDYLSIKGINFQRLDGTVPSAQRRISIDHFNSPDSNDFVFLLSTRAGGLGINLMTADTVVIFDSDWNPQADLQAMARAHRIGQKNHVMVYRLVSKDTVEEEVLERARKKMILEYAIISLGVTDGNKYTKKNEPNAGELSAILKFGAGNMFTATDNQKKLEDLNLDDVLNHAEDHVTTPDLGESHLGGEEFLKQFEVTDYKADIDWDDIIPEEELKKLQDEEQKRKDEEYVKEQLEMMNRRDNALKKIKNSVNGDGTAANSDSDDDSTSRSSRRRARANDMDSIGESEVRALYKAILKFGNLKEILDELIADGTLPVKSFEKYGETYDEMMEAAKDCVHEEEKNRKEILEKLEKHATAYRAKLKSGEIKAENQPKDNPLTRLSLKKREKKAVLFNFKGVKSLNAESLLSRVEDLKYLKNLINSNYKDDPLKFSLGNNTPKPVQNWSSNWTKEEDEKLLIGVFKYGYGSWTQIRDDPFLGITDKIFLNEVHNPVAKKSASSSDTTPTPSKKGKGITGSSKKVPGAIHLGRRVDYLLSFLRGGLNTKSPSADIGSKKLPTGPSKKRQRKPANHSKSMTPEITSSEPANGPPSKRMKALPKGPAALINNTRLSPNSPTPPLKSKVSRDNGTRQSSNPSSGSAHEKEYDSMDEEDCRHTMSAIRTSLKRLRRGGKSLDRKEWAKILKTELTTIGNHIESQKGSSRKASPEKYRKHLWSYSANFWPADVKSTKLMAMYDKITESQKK

The structures appear in SMILES notation. For some of these results: Measured potencies and affinities stand elsewhere.

Sequence of Protein translocase subunit SecA (Escherichia coli (strain K12)) (P10408 whole entry): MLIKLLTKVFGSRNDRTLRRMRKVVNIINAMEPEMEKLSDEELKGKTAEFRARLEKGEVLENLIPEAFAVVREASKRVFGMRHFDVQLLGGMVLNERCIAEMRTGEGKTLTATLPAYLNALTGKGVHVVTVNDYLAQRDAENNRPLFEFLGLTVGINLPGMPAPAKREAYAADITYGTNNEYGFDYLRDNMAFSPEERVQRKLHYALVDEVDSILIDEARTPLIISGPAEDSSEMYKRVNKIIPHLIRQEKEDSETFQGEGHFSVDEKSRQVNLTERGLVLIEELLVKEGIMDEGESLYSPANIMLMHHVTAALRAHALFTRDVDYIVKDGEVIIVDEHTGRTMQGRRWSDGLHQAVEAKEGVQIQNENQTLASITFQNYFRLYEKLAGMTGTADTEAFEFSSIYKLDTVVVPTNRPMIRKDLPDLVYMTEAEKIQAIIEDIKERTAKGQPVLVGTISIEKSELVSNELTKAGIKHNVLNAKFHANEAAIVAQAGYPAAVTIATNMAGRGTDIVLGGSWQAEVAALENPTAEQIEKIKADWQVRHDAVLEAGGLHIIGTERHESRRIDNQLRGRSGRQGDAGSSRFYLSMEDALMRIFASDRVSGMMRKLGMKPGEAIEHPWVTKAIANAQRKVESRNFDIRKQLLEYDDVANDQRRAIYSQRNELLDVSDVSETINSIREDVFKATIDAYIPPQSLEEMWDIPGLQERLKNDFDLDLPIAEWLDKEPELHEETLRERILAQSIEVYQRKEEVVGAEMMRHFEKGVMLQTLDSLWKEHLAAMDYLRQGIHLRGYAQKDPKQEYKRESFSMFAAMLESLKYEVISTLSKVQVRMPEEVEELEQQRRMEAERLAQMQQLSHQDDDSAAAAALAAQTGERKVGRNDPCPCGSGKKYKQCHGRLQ
Sequence of Sialic acid-binding Ig-like lectin 9 (Homo sapiens) (Q9Y336 whole entry): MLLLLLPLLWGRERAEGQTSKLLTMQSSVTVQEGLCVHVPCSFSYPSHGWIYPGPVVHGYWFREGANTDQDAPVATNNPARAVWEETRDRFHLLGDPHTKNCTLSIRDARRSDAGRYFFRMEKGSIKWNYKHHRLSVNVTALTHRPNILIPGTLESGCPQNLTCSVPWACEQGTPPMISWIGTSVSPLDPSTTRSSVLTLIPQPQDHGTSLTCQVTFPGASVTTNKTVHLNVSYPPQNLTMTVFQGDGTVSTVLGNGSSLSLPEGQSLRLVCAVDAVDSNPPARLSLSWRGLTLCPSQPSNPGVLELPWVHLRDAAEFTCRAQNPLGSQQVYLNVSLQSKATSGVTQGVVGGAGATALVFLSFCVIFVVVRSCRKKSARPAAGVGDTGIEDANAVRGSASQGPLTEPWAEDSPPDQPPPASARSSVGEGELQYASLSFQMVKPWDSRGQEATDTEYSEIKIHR

With `CS(=O)(=O)c1ccc(NC(=O)N2CCc3sccc3C2)cn1`, the Percent Effect in [1] is -2.17%; in experiment [2], 10.8%; in experiment [3], 4.69%; in experiment [4], -4.04%; in the experiment on Trypanosoma cruzi, -3.71%; in [5], 1.67%. For the same compound, the Percent Effect in experiment [6] came to 18.3%; in the experiment listed under Homo sapiens, 63.4%; in experiment [7] it was 5.94%; in experiment [8] it was 11%; in [9] it was 13.6%.

Take `COc1cccc(CN2CCN(c3ccc4nncn4n3)C(C)C2)c1` (stereo not drawn): the Percent Effect in experiment [1] was -6.29%; in experiment [2], -20.8%; in experiment [3], -1.07%; in experiment [4], -4.72%; in the experiment on Trypanosoma cruzi it was -3%; in [5] it was 0.712%. Also, the Percent Effect in experiment [6] was -1.86%; in the experiment filed under Homo sapiens, 85.3%; in experiment [7], 6.8%; in [8] it was -2.44%; in experiment [9], 5.81%.

With `Cn1ccc(CN2CCC(OCCc3ccccc3)CC2)cc1=O`, the Percent Effect was -2.81% in experiment [1]; 0% in experiment [2]; -1.45% in experiment [3]; -0.922% in [4]; -4.87% in the experiment with Trypanosoma cruzi; 4.98% in [5]. Besides, the Percent Effect in experiment [6] is -5.41%; in the experiment filed under Homo sapiens it was 29.9%; in experiment [7] it was 0.971%; in experiment [8], 0%; in experiment [9], 1.89%.

For the compound `Cc1n[nH]c(C)c1NC(=O)CN1CCn2c(nnc2C(C)C)C1`, the Percent Effect in [1] was -0.613%; in experiment [2] it was 2.6%; in experiment [3], 7.19%; in experiment [4], 2.99%; with Trypanosoma cruzi it was 2.06%; in experiment [5] it was 2.74%. Moreover, the Percent Effect was 5.42% in experiment [6]; -7.56% in the experiment listed under Homo sapiens; 0% in experiment [7]; 0% in [8]; -16.6% in experiment [9].

Turning to `Cn1cnnc1S(=O)(=O)C1CCN(S(=O)(=O)c2ccc(F)c(Cl)c2)CC1`, the Percent Effect was -0.452% in [1]; -5.48% in [2]; 9.53% in experiment [3]; -2.11% in experiment [4]; -1.37% with Trypanosoma cruzi; 1.36% in [5]. The Percent Effect was 7.1% in experiment [6]; 8.21% in the experiment filed under Homo sapiens; -1.07% in experiment [7]; 0% in experiment [8]; -1.74% in experiment [9].

Consider `OCCn1cc(CN2CCN(CCOc3ccccc3)CC2)cn1`, for which the Percent Effect in [1] is -4.31%; in [2] it was 8.11%; in [3] it was -1.96%; in experiment [4], 0.413%; in the experiment on Trypanosoma cruzi, -4.36%; in experiment [5] it was 1.29%. Further, the Percent Effect in experiment [6] is 11.3%; in the experiment filed under Homo sapiens, 3.13%; in experiment [7], 2.97%; in experiment [8], 3.66%; in [9], -2.48%.

As to `O=C1CC(c2ccc(C(=O)O)cc2)c2ncn(-c3cccc(F)c3)c2N1` (stereo not drawn), the Percent Effect in experiment [1] is -3.41%; in experiment [2], 9.33%; in experiment [3], -61.2%; in [4], -4.05%; with Trypanosoma cruzi, -4.13%; in [5], 7.57%. Besides, the Percent Effect in experiment [6] is 13.3%; in the experiment listed under Homo sapiens, -9.89%; in experiment [7], 10.6%; in experiment [8], 15.4%; in [9] it was -7.23%.

With `O=C1c2cnc(N3CCOCC3)nc2CN1c1ccc2c(c1)OCO2`, the Percent Effect in experiment [1] was -4.88%; in experiment [2] it was 7.79%; in [3], 1.53%; in experiment [4] it was 6.09%; with Trypanosoma cruzi, 2.26%; in experiment [5], -5.52%. The Percent Effect in experiment [6] is 14.5%; in the experiment filed under Homo sapiens it was -11.1%; in experiment [7], 9.68%; in experiment [8], 21%; in [9], 0.201%.
